Screening data (PubChem BioAssay)
An excerpt weighted towards active compounds, which were near 3% of everything screened.
TRAIL sens C8: caspase-8 TRAIL sensitization | NB7+C8 cells + TRAIL, ATPlite viability luminescence | inhibition (viability loss, TRAIL sensitization), % at 10 µM | 360,000 tested, 1% active;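 active = compounds causing at least 50% loss of cell viability in the single-dose screen, relative to plate controls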
PPC-1+TRAIL kill: compounds killing PPC-1 cancer cells with TRAIL present (potentiator screen, no TRAIL-free arm); cell killing (% activity), % at 4 µM or 5 µM; PPC-1 cells + TRAIL, ATPLite viability luminescence; 220,000 tested, 0.41% active; AID 1443;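 active = cell killing above 50% in the first pass at 4 µM, then a duplicate retest at 5 µM averaging 50% or more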;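 note: plate controls were cells with TRAIL plus DMSO for no effect and medium-only wells lacking cells for full effect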
SENP8 block-1: SENP8 (human) protease inhibition | Q96LD8 | recombinant SENP8, Nedd8 substrate fluorescence | inhibition, % at 20 µM | 360,000 tested, 0.64% active | AID 602440; in the data active = inhibition mostly above about 40%, no sharp cut-off; inactive = mostly below about 27%
Target sequence (Q96LD8 whole entry, looked up): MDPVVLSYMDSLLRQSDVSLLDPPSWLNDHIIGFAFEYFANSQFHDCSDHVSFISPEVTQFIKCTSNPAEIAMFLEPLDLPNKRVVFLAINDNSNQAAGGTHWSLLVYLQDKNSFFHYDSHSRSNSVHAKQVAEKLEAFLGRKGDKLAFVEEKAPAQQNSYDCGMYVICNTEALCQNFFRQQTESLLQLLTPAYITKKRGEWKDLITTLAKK
SENP6 block: blocks the human protease SENP6; Q9GZR1; Recombinant SENP6 catalytic domain, aminoluciferin luminescence; inhibition, % at 10 µM; 330,000 tested, 1.8% active; AID 2599;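 active = inhibition above about 50% at the single tested dose, limit read from the data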;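 note: plate controls were DMSO wells with enzyme for no effect and DMSO wells lacking enzyme for full effect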
SENP7 block: blocks the human protease SENP7 | 330,000 tested, 1.5% active | Q9BQF6 | AID 434973 | inhibition, % at 5 µM | recombinant SENP7, Z-RLRGG-aminoluciferin luminescence, 40 min;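 active = inhibition above about 50% at the single test dose, limit read from the data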;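 note: plate controls were DMSO with enzyme for no effect and no enzyme buffer wells for full effect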
Target sequence (Q9BQF6 706-1050 limits assumed): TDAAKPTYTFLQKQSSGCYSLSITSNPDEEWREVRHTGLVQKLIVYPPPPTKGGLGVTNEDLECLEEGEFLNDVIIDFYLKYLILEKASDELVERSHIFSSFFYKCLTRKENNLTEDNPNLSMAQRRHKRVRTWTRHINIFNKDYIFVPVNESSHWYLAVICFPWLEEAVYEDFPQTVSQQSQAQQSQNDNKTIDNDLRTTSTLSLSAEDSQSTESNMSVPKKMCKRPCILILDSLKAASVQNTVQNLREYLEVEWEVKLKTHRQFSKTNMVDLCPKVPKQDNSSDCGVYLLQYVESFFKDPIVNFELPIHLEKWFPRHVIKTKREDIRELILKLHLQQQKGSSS
SENP8 block-2: blocks the human protease SENP8. Q96LD8. purified SENP8, Z-RLRGG-aminoluciferin cleavage, luminescence. inhibition, % at 10 µM. 330,000 tested, 1.2% active. AID 2540; in the data active = inhibition above about 50%
Starred values were filed as active, the others as inactive; . = not tested or not shown.

SMILES | TRAIL sens C8 | PPC-1+TRAIL kill | SENP8 block-1 | SENP6 block | SENP7 block | SENP8 block-2
COc1ccc(OC)c(N(CCN2C(=O)c3ccccc3C2=O)C(=O)CCl)c1 | 94* | . | 9 | . | . | .
O=S(=O)(CCc1nc2ccccc2[nH]1)c1ccc(Cl)cc1 | 7 | 10 | 30 | -3 | -1 | -12
O=C(NOCc1ccccc1)c1ccc(Cl)cc1 | 51* | . | 13 | 25 | 19 | -4
S=C(c1ccc2c(c1)OCO2)N1CCOCC1 | 17 | 20 | 2 | 5 | -8 | -9
COc1ccccc1OCC(=O)NC1CCSc2ccccc21 (stereo not given) | -10 | . | -1 | -9 | 6 | -8
O=C(CSc1nnc(NC(=O)c2ccc(F)cc2)s1)NC1CCCC1 | 63* | . | -10 | 14 | 15 | 16
CCOc1cccc(CNc2ccc(O)cc2)c1OCc1ccc(Cl)cc1 | -1 | 18 | 30 | -6 | 21 | -3
Cc1onc(-c2ccccc2)c1NC(=O)OC(C)c1cccnc1 (stereo not given) | -15 | . | 8 | . | . | .
O=C(CCl)N(Cc1ccccc1)c1ccccc1 | 96* | 12 | 21 | 2 | -1 | 1
Cc1nc(N/N=C/c2ccc(Br)cc2)cc(N2CCOCC2)n1 | 0 | . | 3 | -11 | -3 | -21
Cc1nc(=S)c2c([nH]1)-c1ccccc1CC21CCCCC1 | 80* | 4 | 20 | -8 | -7 | 2
COc1cccc(NC2=C(NCCO)C(=O)c3ccccc3C2=O)c1 | 1 | . | 54* | 20 | 6 | 23
CN(C(=S)NC(=O)c1ccc(F)cc1)C1CCCCC1 | 23 | . | 16 | 15 | -2 | 3
COc1ccc(-c2cc3nc(C)cc(N)n3n2)cc1 | 84* | 81* | -179 | 96* | 97* | 95*
CC(C)c1cc(C(=O)N2CCCC(N3CCN(c4ccc(F)cc4)CC3)C2)no1 (stereo not given) | 6 | . | 15 | -15 | 1 | -4
CC(C)C[C@@H](CN1CCCC1CN1C(=S)NC[C@@H]1Cc1ccc(O)cc1)N1C[C@H](Cc2ccccc2)N(CC2CCCCCC2)C1=S (stereo not given in full) | 23 | . | -8 | . | . | .
N/C(=N\OC(=O)C12CC3CC(CC(C3)C1)C2)c1ccccc1 | 60* | 19 | 19 | 1 | -8 | -15
CCc1cc2c(=O)c(-c3cnn(-c4ccccc4)c3)c(C)oc2cc1OCC(=O)Nc1ccc(F)c(F)c1 | 52* | 15 | 10 | 4 | 2 | 4
O=C(O)CSc1cc(NS(=O)(=O)c2ccc(Cl)cc2)c2ccccc2c1O | 37 | . | 28 | . | . | .
Cc1ccc(C(=O)C=Cc2ccc3c(c2)OCO3)c(C)c1 | 2 | . | -34 | . | . | .
COC(=O)c1c(SCc2cccc3ccccc23)nc(=O)[nH]c1C | 0 | 10 | 11 | -9 | -3 | -4
COc1cc(/C=N/NC(=O)C2C3CCCCC32C)cc(Br)c1O (stereo not given) | -7 | -2 | -76 | 12 | 1 | -6
CCc1cc2c(=O)c(-c3cnn(-c4ccccc4)c3)c(C)oc2cc1OCC(=O)Nc1cccc(C)c1 | 7 | 12 | 13 | -5 | -5 | 8
O=C(NCCN1CCOCC1)C1CCN(S(=O)(=O)N2CCCC2)CC1 | -3 | 8 | 9 | -18 | 5 | 5
CC(C(=O)OCC(=O)N(C)C1(C#N)CCCCC1)N1C(=O)c2ccccc2C1=O (stereo not given) | 23 | . | 10 | -19 | 4 | -4
SMILES | TRAIL sens C8 | PPC-1+TRAIL kill | SENP8 block-1 | SENP6 block | SENP7 block | SENP8 block-2
CCCc1nn(C)c(C(=O)Nc2cccc(Cl)c2)c1Cl | -3 | 51* | 16 | -1 | 3 | -1
COc1ccc(-c2nnc(NC(=O)c3ccco3)s2)cc1 | 60* | . | -322 | -15 | -6 | -14
N#CC(c1nc2ccccc2nc1N1CCCC1)S(=O)(=O)c1ccccc1 (stereo not given) | 5 | 10 | -316 | 74* | 39 | 72*
CCCC(=Nc1ccc(N)cc1)C1=C(O)C(C(=O)OC)C(C)(C)CC1=O (stereo not given) | 7 | 6 | 80* | 14 | 1 | 6
N=NC(=O)c1ccccc1Nc1c(O)[nH]c2ccccc12 | 91* | . | 2 | . | . | .
COc1ccccc1N1C(=O)C(Cl)=C(Nc2ccccc2O)C1=O | 3 | 1 | 30 | . | . | .
CCn1c2ccccc2c2cc(NC(=O)c3ccccc3[N+](=O)[O-])ccc21 | -23 | 14 | 10 | 1 | 1 | -4
Cn1c(C(=O)NCCC2=CCCCC2)cc2c(=O)n3ccccc3nc21 | 60* | 19 | -323 | -5 | 2 | -1
COc1ccc(C(=O)Nc2cc(C)on2)c(OC)c1 | 23 | . | 3 | -9 | 1 | 0
CC(=O)c1sc(-c2ccc(F)cc2F)nc1C | 7 | -3 | 23 | 18 | -13 | -18
Cc1cc(NC(=O)c2cncc(Br)c2)ccc1NC(=O)c1cc2ccccc2o1 | 60* | . | 2 | -7 | 9 | 8
CCOC(=O)c1sc(NC(=O)c2ccc(OC(C)=O)cc2)nc1C | 65* | 50 | -53 | 98* | 99* | 68*
Cc1ccc(/C=C(\C#N)C(=O)NCC2CCCO2)o1 (stereo not given) | -10 | -5 | -13 | -9 | -6 | -11
COc1ccc(Br)cc1CNc1ccc(O)cc1 | 7 | 24 | 61* | 6 | 58* | -6
Nc1cnnc(N/N=C\c2ccccc2)c1Cl | 49* | . | -54 | 8 | 21 | -1
O=C(COC(=O)c1ccc(O)cc1O)Nc1cccc2ccccc12 | -13 | . | 4 | 14 | 1 | 10
O=C(Nc1nnc(SCC(=O)N2CCOCC2)s1)c1ccccc1 | 75* | 71* | -8 | 20 | -2 | -1
COc1ccc(CCN2CC(C(=O)NCCc3ncccc3C)CCC2=O)cc1 (stereo not given) | 2 | . | 12 | . | . | .
CC1=NN(C(N)=S)C(=O)C1N=Nc1ccccc1O (stereo not given) | -6 | . | 13 | 7 | -9 | -4
Oc1cccc(/C=N/NC(=S)Nc2cccnc2)c1O | 56* | 27 | -132 | . | . | .
COc1ccc(S(=O)(=O)N2CCC[C@@H]2C(=O)N2CCC[C@H]2C(=O)NCc2ccncc2)cc1C | 3 | . | 24 | . | . | .
Cc1ccc(S(=O)(=O)N2C[C@@H]3CCCC[C@@H]3[C@@H](C)[C@H]2CC(=O)c2ccccc2)cc1 | 9 | . | 8 | . | 6 | .
CC1=NCCN1CCNC(=O)Nc1cc(C)cc(C)c1 | -15 | 10 | 31 | -16 | 8 | 5
Cc1cc(C)c(C)c(S(=O)(=O)NC(C(=O)O)C(C)C)c1C (stereo not given) | 1 | -6 | 2 | -13 | 0 | -3
COc1ccc(/C(N)=N/OC(=O)c2cccc([N+](=O)[O-])c2C)cc1 | 65* | 13 | 19 | -9 | -3 | -7
Nc1ccc(O)c(-c2nc3ccccc3s2)c1 | 11 | -2 | -34 | 18 | 2 | 5
Cc1ccc(-n2ncc3c2CCCC3NC(=O)CCn2ccnc2C)cc1C (stereo not given) | 15 | . | -6 | 3 | 6 | 0
